15 compounds from PubChem BioAssay (NCATS) can be followed below.

The nature of assay [1]: P-glycoprotein substrates identified in KB-8-5-11 adenocarcinoma cell line, qHTS therapeutic library screen (AID 1346987). Also: nearly all actives have a fitted effect of over 65% in size. Also: potency is read from the fitted curve at half-maximal effect. To be noted: KB-8-5-11 (P-gp overexpressing) viability, CellTiter-Glo, 72 h; series mostly up to 44.5 µM. Put shortly:
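Luminescence from CellTiter-Glo, read 5 min after addition, quantified survival of KB-8-5-11 (P-gp-overexpressing) cells exposed to compounds for 72 h. AC50 was derived from concentration-response curves.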
A general note: Quantitative high-throughput screening tests each substance at several concentrations.

The subject of assay [2] is Zika virus NS2B-NS3 protease (unlinked complex). The experiment in a line: Primary screen GU Rhodamine qHTS for Zika virus inhibitors: Unlinked NS2B-NS3 protease assay (AID 1347159). Also: nearly all actives have a fitted effect of over 60% in size. Also: potency is read from the fitted curve at half-maximal effect. As to activity change, negative = inhibition: % is scaled to controls: 0 for no effect and ±100 for the full control effect. To be noted: Recombinant ZIKV NS2B-NS3 protease, Rhodamine110 substrate fluorescence; series mostly up to 107 µM. Put shortly: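 Buffer 10 mM Tris-HCl pH 8.0, 0.01% Tween 20. Unlinked protease 25 nM; compound preincubation 15 min, RT, protected from light. Substrate Rhod110, 1.5 microM; ~15% conversion in 15 min.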

For assay [3], the target named is Cytochrome P450 2D6 (Homo sapiens) (UniProt P10635). The experiment in a line: Cytochrome P450 family 2 subfamily D member 6 (CYP2D6) small molecule antagonists: luciferase biochemical (cell-free) qHTS assay (AID 1645840; active = well fitted curve in the direction sought with a large enough effect in the repeat runs; an effect the other way counts as inactive or inconclusive; also: nearly all actives have a fitted effect of over 55% in size; also: potency is read from the fitted curve at half-maximal effect; as to activity change, negative = inhibition: % is scaled to controls: 0 for no effect and ±100 for the full control effect). To be noted: P450-Glo CYP2D6 enzyme, luciferin luminescence, 1 h; series mostly up to 57.4 µM. Put shortly: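 P450-Glo CYP2D6 system: proluciferin substrate converted by enzyme to luciferin, read by luminescence proportional to activity. Enzyme-substrate mix with compound 10 min at room temperature, then NADPH regeneration 1 h before detection reagent.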
Chain of Cytochrome P450 2D6 (Homo sapiens) (P10635 whole entry, looked up): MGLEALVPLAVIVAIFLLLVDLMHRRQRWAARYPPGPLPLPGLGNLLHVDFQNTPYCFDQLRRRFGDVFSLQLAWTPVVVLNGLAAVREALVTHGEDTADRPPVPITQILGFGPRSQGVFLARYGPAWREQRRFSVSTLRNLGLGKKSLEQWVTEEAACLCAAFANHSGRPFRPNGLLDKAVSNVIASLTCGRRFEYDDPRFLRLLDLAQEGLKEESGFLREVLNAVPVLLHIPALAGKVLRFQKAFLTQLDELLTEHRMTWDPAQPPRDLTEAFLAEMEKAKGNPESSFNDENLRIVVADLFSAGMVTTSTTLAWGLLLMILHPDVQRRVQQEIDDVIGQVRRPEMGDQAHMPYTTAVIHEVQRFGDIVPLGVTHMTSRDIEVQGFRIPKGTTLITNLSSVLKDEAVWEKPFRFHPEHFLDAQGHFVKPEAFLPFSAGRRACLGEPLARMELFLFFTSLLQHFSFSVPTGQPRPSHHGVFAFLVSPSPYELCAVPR

In assay [4] the target is Cytochrome P450 2C9 (Homo sapiens) (UniProt P11712). The experiment in a line: Cytochrome P450 family 2 subfamily C member 9 (CYP2C9) small molecule antagonists: luciferase biochemical (cell-free) qHTS assay (AID 1645842; active = well fitted curve in the direction sought with a large enough effect in the repeat runs; an effect the other way counts as inactive or inconclusive; also: nearly all actives have a fitted effect of over 55% in size; also: potency is read from the fitted curve at half-maximal effect; as to activity change, negative = inhibition: % is scaled to controls: 0 for no effect and ±100 for the full control effect). As to conditions: P450-Glo CYP2C9 enzyme assay, luciferin luminescence; series mostly up to 57.4 µM. Put shortly:
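P450-Glo CYP2C9 system: proluciferin substrate with enzyme in mix containing 0.4% BSA, 10 min at room temperature, then NADPH regeneration solution added and incubated 1 h at 37C. Detection reagent stopped reaction; luminescence read after 20 min as RLU.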

The test system of the next assay is PA-1. The experiment in a line: Primary qHTS to identify gynecologic anti-cancer compounds using libraries of approved drugs and bioactive compounds (AID 1345084). Also: nearly all actives have a fitted effect of over 55% in size. Also: potency is read from the fitted curve at half-maximal effect. To be noted: Gynecologic cancer cell panel viability, ATPlite luminescence, 48 h; series mostly up to 57.5 µM. Put shortly:
(§1)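 Cell viability after 48 h drug treatment, ATPlite luminescence readout; five doses.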

The nature of assay [5]: P-glycoprotein substrates identified in KB-3-1 adenocarcinoma cell line, qHTS therapeutic library screen (AID 1346986).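 Also: potency is read from the fitted curve at half-maximal effect; potency is for cytotoxicity meaning loss of cell viability; nearly all actives have a fitted effect of over 60% in size.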 To be noted: KB-3-1 parental cells viability, CellTiter-Glo, 72 h; series mostly up to 44.5 µM. Put shortly:
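Viability read by CellTiter-Glo after 72 h compound exposure in dose-response of KB-3-1 and KB-8-5-11 (P-gp-high) cells. Hits needed AC50 < 10 uM, >50% maximum response and curve class -1.1 to -2.4. Cherry-picks retested ± tariquidar, including pcDNA/MDR-19 HEK-293 pair.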

Assay [6] can be described thus: qHTS drug screen for cell cycle checkpoint inhibitors in PARPi-resistant BRCA-mutant ovarian cancer cell lines. (AID 1963452; calls by dose curve). To be noted: PEO1/OlaR viability, CellTiter-Glo luminescence, 96 h, stronger effect = lower value. Put shortly: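 PEO1, PEO4 and PEO1/OlaR ovarian cancer cells, 600 per well, exposed 96 h at 37C to a dilution series. Viability read by CellTiter-Glo luminescence, normalized to DMSO and empty wells; activity summarized as Z-AUC.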

Assay [7] is described as follows: Confirmatory screen GU Rhodamine qHTS for Zika virus inhibitors qHTS (AID 1347157). Also: potency is read from the fitted curve at half-maximal effect; nearly all actives have a fitted effect of over 70% in size. To be noted: purified enzyme assay, Rhodamine110 substrate fluorescence, 15 min; series mostly up to 114 µM. Put shortly:
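A qHTS format was used, with compound concentrations ranging up to 114 microM. Each compound was preincubated with 25 nM NS2B-NS3 protease, and the substrate was then added at 1.5 microM. Curves were fitted with a 4-parameter Hill model.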

Assay [8] can be described thus: HepG2 cells viability qHTS for Zika virus inhibitors (AID 1347168). Also: % is scaled to controls: 0 for no effect and ±100 for the full control effect. As to conditions: Zika counter-screen; series mostly up to 45.9 µM. Put shortly: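 Luminescent ATP readout (CellTiter Glo) after 30 min at 37 degrees C gives viability; cells in DMEM + 4% FBS were treated 24 to 48 hours with compound, following overnight attachment.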
In assay [9] the target is Catechol O-methyltransferase (Homo sapiens) (UniProt P21964). The experiment in a line: Confirmatory Screen for Target Class Profiling of Small Molecule Inhibitors of Methyltransferases (AID 1745852). As to conditions: MTase-Glo luminescence, SAH detection, recombinant enzyme; measured here: COMT max response; stronger effect = lower value.
Chain of Catechol O-methyltransferase (Homo sapiens) (P21964 whole entry, looked up): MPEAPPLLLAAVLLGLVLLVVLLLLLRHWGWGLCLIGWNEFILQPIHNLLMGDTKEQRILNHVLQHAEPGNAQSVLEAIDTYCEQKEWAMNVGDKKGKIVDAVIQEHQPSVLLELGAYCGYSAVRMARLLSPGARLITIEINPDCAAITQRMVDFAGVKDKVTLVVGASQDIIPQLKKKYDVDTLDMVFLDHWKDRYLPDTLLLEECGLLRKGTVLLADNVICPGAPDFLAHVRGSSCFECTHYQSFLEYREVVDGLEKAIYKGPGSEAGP
Assay [10] concerns the target Guanidinoacetate N-methyltransferase (Homo sapiens) (UniProt Q14353). The description is as above. As to conditions: MTase-Glo luminescence, SAH detection, recombinant enzyme; activity change, negative = inhibition: at 57.3 µM (top of the series) unless noted; series mostly up to 57.3 µM.
Assay [11] addresses Nicotinamide N-methyltransferase (Homo sapiens) (UniProt P40261). The description is as above. To be noted: MTase-Glo luminescence, SAH detection, recombinant enzyme; measured here: NNMT max response; stronger effect = lower value.
For assay [12], the target named is Phenylethanolamine N-methyltransferase (Homo sapiens) (UniProt P11086). Described as above. As to conditions: MTase-Glo luminescence, SAH detection, recombinant enzyme; measured here: PNMT max response; stronger effect = lower value.
Chain of Phenylethanolamine N-methyltransferase (Homo sapiens) (P11086 whole entry, looked up): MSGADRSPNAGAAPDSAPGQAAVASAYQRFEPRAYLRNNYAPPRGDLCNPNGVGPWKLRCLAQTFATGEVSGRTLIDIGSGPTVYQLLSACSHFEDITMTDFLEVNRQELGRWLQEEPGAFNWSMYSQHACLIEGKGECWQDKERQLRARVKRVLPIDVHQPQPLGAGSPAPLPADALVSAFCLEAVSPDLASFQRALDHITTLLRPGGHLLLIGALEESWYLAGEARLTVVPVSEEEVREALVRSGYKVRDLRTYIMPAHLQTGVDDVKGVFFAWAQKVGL
A further assay relates to SKOV3. The experiment in a line: Primary qHTS to identify gynecologic anti-cancer compounds using libraries of approved drugs and bioactive compounds (AID 1345084). Also: nearly all actives have a fitted effect of over 55% in size. Also: potency is read from the fitted curve at half-maximal effect. To be noted: Gynecologic cancer cell panel viability, ATPlite luminescence, 48 h; series mostly up to 57.5 µM. Put shortly:
as §1

Results filed as inconclusive are left out. Activity calls are given as the source filed them. Unless noted, calls follow the shape of the dose curve; as a rule, active = well fitted curve in the direction sought with a large enough effect; inconclusive = small, poorly fitted or top-dose-only effect, or another doubt; inactive = no such curve, though single readings can be large; an effect the other way counts as inactive or inconclusive.

Chain of Nicotinamide N-methyltransferase (Homo sapiens) (P40261 whole entry, looked up): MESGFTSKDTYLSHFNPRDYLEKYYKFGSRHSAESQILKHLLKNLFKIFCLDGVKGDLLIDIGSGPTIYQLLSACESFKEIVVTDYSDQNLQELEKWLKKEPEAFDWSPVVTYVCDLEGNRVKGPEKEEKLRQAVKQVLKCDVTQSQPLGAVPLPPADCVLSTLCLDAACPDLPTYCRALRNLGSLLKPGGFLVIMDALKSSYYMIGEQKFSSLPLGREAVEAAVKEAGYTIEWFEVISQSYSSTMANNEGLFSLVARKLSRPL
Chain of Cytochrome P450 2C9 (Homo sapiens) (P11712 whole entry, looked up): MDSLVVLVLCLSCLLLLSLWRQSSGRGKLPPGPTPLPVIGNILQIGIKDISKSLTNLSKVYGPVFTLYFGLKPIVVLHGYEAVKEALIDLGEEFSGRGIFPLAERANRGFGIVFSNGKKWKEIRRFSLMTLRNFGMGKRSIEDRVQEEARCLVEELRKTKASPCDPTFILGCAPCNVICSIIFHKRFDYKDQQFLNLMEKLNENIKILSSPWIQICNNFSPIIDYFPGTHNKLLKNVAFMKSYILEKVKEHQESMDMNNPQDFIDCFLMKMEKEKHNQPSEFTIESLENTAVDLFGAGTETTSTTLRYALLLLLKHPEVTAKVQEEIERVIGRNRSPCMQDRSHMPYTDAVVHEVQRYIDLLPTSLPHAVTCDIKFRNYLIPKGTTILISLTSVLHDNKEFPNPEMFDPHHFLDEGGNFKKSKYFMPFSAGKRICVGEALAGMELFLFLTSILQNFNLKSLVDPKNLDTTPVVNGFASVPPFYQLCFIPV

Consider `COc1cccc(NC[C@@H](O)Cn2c3ccc(Br)cc3c3cc(Br)ccc32)c1`, for which the values for the Potency in [1], in assay [2] and in assay [3] were 23.1 µM (active), 44.7 µM (active) and 8.49 µM (active), respectively. For the same compound, in [4], the Potency result is “inactive”.
As for `C=C1C(=O)O[C@@H]2[C@H]1[C@H](O)C[C@]1(C)[C@@H](O)CC=C(C)[C@@H]21`, the Potency entry with PA-1 is “inactive”.
On to `O=C(C1=CCN2c3c(cccc31)OC[C@H]2CN1CCOCC1)c1cccc2ccccc12`, for which the Potency result in [2] was “inactive”.
For `CC(C)COc1ccc(CNC(=O)N(Cc2ccc(F)cc2)C2CCN(C)CC2)cc1`, the Potency in assay [1] is 16.4 µM (active); in [3] it was 5.35 µM (active).
As for `CC(=O)Nc1nc2c(Oc3cc(-c4ccc(C(F)(F)F)cc4)ncn3)cccc2s1`, the Potency entry in assay [2] is “inactive”. In assay [4], the Potency was 10.7 µM (active).
With `CCOc1cc(CNC2CCCC2)cc(Cl)c1OCc1ccc(Cl)cc1`, the Potency is 1.51 µM (active) in assay [3] and 19 µM (active) in assay [4].
`COc1ccccc1-c1cc(Nc2cccc(CS(N)(=O)=O)c2)ncn1`: the Potency is 11.6 µM (active) in assay [5], 9.52 µM (active) in assay [4] and 22.4 µM (active) in the assay with PA-1. For the same compound, the Potency result in assay [1], in [2] and in assay [3] was “inactive” in each case.
`O=C(/C=C/n1cnc(-c2cc(C(F)(F)F)cc(C(F)(F)F)c2)n1)NNc1cnccn1`: in the assay on PA-1, the Potency was 10 µM (active).
As for `NC(=Nc1ccc(CCNCc2cccc(Cl)c2)cc1)c1cccs1`, the Potency in assay [1] is 23.1 µM (active); in assay [3], 0.477 µM (active); in [4] it was 12 µM (active). In addition, the Potency entry (in [2]; in the assay with PA-1) was “inactive” in each case.
Turning to `C[C@@H]1CCNC(=O)c2cc3ccc(C(=O)Nc4nc5ccccc5n4CCCN(C)C)cc3n21`, the Potency result (in [1]; in assay [2]; in assay [4]; in the assay on PA-1) was “inactive” throughout. For the same compound, the Z-AUC in assay [6] is -0.825 (inactive); in [6] (measured here: PEO1 parental Z-AUC) it was -0.925; in assay [6] (measured here: PEO4 Z-AUC), -1.11.
Regarding `N#Cc1cccc(C#N)c1-c1nc2c3ccccc3c3cc(Cl)ccc3c2[nH]1`, the Potency in assay [1] is 23.1 µM (active). In addition, in the assay on PA-1, the Potency entry was “inactive”.
Consider `O=C(O)c1ccc(O)c2ncc(N3CCCN(CCc4cccc5ccccc45)CC3)cc12`, for which the Potency in assay [7] was 13.9 µM (active). Besides, the Potency entry in assay [8] was “inactive”. Besides, the values for the activity in assay [9], in assay [11] and in assay [12] were 15.8%, -19.7% and -64.3%, respectively. The activity change, negative = inhibition in assay [10] turned out to be 8.48%.
In the case of `CN(C)CCCCCCNC(=O)c1cccc(-c2cc(O)c3ncccc3c2)c1`, the Potency in assay [1] was 8.2 µM (active). Further, the activity was -95.5% in assay [9], -1.3% in assay [11] and 4.93% in assay [12]. The activity change, negative = inhibition in assay [10] is 6.43%. Moreover, the Potency result with SKOV3 is “inactive”.
As to `CCCc1c(C(C)C)nc(C(C)C)c([C@@H](C)O)c1-c1ccc(F)cc1O`, the figures for the Potency in assay [2], in assay [3] and in assay [4] were 14.1 µM (active), 2.39 µM (active) and 4.77 µM (active), respectively. For the same compound, the Potency result with PA-1 was “inactive”.
For `COc1cc2nc(N3CCN(C)CC3)nc(NC3CCN(Cc4ccccc4)CC3)c2cc1OC`, in [1], the Potency is 16.4 µM (active). Besides, the Potency result in assay [2] is “inactive”. Also, the activity in assay [9] is -1.25%; in [11], -9.04%; in [12], 0.903%. In assay [10], the activity change, negative = inhibition is 9.72%.
